# Measured values reported in the supplement of paper PMC6555819.
# How the values were obtained:
# Experiment in all cases: PBM binding z-score (relative to random genomic background probes); higher = stronger binding; sequences stand for … in GC…GCGATTGACAGCGTAGAATGAAGG
# [1] = test system: PPARg:RXRa DBDmut IVT, anti-RXR (DBD mutation: RXRa K156A/R161A, NR concentration 270 nM, RXRa partner concentration 90 nM)
# Summary of the method: (§1)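 Binding z-scores were set against random background probes. The data came from custom Agilent 4×180K protein-binding microarrays carrying double-stranded probes with 34-nt variable regions, incubated 1 h with ligand-free nuclear receptor dimers. Partner-specific antibodies detected binding, and scanned fluorescence was regression-normalized.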
# [2] = test system: PPARg:RXRa IVT, anti-PPARg (NR concentration 270 nM, RXRa partner concentration 90 nM)
# Summary of the method: as §1
# [3] = test system: PPARg homodimer (NR concentration 180 nM)
# Summary of the method: as §1
# [4] = test system: PXR:RXRa (NR concentration 270 nM, RXRa partner concentration 90 nM)
# Summary of the method: as §1
# [5] = test system: PXR homodimer (NR concentration 270 nM)
# Summary of the method: as §1
# [6] = test system: RARa:RXR (NR concentration 270 nM, RXRa partner concentration 90 nM)
# Summary of the method: as §1
# [7] = test system: RARa homodimer (NR concentration 270 nM)
# Summary of the method: as §1
# [8] = test system: RARb:RXRa (NR concentration 270 nM, RXRa partner concentration 90 nM)
# Summary of the method: as §1
# [9] = test system: RARb homodimer (NR concentration 270 nM)
# Summary of the method: as §1
# [10] = test system: RARg:RXRa (NR concentration 270 nM, RXRa partner concentration 90 nM)
# Summary of the method: as §1
# [11] = test system: RARg homodimer (NR concentration 270 nM)
# Summary of the method: as §1
# [12] = test system: RXRa DBDmut IVT, anti-RXR (DBD mutation: RXRa K156A/R161A, NR concentration 90 nM)
# Summary of the method: as §1
# [13] = test system: RXRa homodimer (NR concentration 180 nM)
# Summary of the method: as §1
# [14] = test system: THRa:RXRa (NR concentration 90 nM, RXRa partner concentration 90 nM)
# Summary of the method: as §1
# [15] = test system: THRa homodimer (NR concentration 90 nM)
# Summary of the method: as §1
# [16] = test system: VDR homodimer (NR concentration 270 nM)
# Summary of the method: as §1
Sequence,PBM binding z-score [1],PBM binding z-score [2],PBM binding z-score [3],PBM binding z-score [4],PBM binding z-score [5],PBM binding z-score [6],PBM binding z-score [7],PBM binding z-score [8],PBM binding z-score [9],PBM binding z-score [10],PBM binding z-score [11],PBM binding z-score [12],PBM binding z-score [13],PBM binding z-score [14],PBM binding z-score [15],PBM binding z-score [16]
TCCAGTAGGTTACGGGGGCATTCAGGGATGAAGA,5.86,6.84,2.22,3.68,1.9,3.51,0.616,2.97,2.45,3.99,3.38,2.49,3.03,3.96,1.63,3.69
TCGAGTAGGTTGCGGGGGCATTCAGGGATGAAGA,2.02,3.55,1.44,3.09,2.38,2.39,0.623,1.91,1.73,2.24,1.59,1.94,1.5,3.75,2.35,3.45
CTATGTATGTTAAGGGGGTCATTCAGTTTGAAAG,4.85,5.88,5.05,5.85,9.76,5.5,3.39,3.74,3.92,4.71,3.61,3.03,5.44,3.91,2.88,6.32
CCGAGTAGGTTACGAGGGGGCATTCCGTGCGAAT,4.52,4.42,1.68,4.37,0.912,2.94,0.747,2,1.89,3.09,2.37,1.01,2.12,3.56,0.446,2.75
CCGAGTAGGTTACGAGGGGGCATACAGTGCGAAT,4.86,4.23,2.45,4.27,2.55,3.03,1.01,2.15,2.29,3.21,2.68,1.2,2.14,3.61,0.618,2.68
TCGAGTAGGTTACGGGGACATTCAGGGATGAAGA,4.18,4.72,1.95,0.696,-0.0868,1.17,0.0881,1.43,1.42,1.26,1.01,0.561,1.09,2.77,1.57,1.1
CTATGTAGGTTAAGGGGGTGATTCAGTTTGAAAG,7.48,7.27,2.45,2.49,2.65,2.41,1.25,2.34,1.97,2.23,1.77,1.42,2,2.21,1.73,2.22
CTATTTAGGTTAAGGGGGTCATTCAGTTTGAAAG,6.86,6.59,5.85,5.9,12.3,5.84,2.72,3.71,3.95,5.19,4.01,2.74,5.73,4.05,2.07,6.2
CTATGTAAGTTAAGGGGGTCATTCAGTTTGAAAG,3.56,5.22,3.28,5.6,10.3,5.28,2.58,3.35,3.7,4.43,3.19,3.07,5.16,3.78,2.28,5.94
TCGGGTAGGTTACGGGGGCATTCAGGGATGAAGA,4.27,6.24,3.68,4.2,3.72,4.12,1.88,3.35,3.18,4.23,4.1,3.04,3.43,4.32,3.14,4.85
CCGAGTAGGTTACGAGGGGGCATTCGGTGCGAAT,3.74,4.36,1.85,4.83,4.05,2.98,0.224,2.22,2.06,3.04,2.32,0.865,2.22,3.76,0.298,3.61
CTATGTAGGTTAAGCGGGTCATTCAGTTTGAAAG,7.52,7.09,2.08,3.8,8.04,3.31,0.415,2.16,2.58,2.62,1.94,1.29,3.17,2.56,0.448,3.14
CTATGTAGGTTAAGGGGGTCATTCACTTTGAAAG,7.7,7.41,3.47,5.59,4.83,5.77,1.84,3.4,3.95,5.11,4.05,2.33,5.85,3.53,1.72,5.5
CTATGTAGGTTAAGGGGGTCCTTCAGTTTGAAAG,7.26,6.7,1.58,2.33,1.68,1.92,0.652,1.67,1.5,1.79,1.26,0.924,1.49,2.17,0.899,1.49
TCGAGTAGCTTACGGGGGCATTCAGGGATGAAGA,1.25,2.26,0.346,2.21,1.09,1.47,-0.926,0.94,0.903,1.03,0.544,1.14,1.12,3.35,0.239,2.71
CCCAGTAGGTTACGAGGGGGCATTCAGTGCGAAT,5.3,5.49,1.71,4.89,5.08,2.68,0.297,2.2,2.13,3.35,2.76,0.746,2.04,3.89,0.525,3.62
CTATGTAGGTGAAGGGGGTCATTCAGTTTGAAAG,7.88,8.11,2.81,5.89,9.91,6.01,0.852,3.52,3.79,4.75,3.55,2.11,5.63,3.88,1.67,5.55
TCGACTAGGTTACGGGGGCATTCAGGGATGAAGA,5.37,6.51,2.41,3.59,2.11,3.47,0.467,2.91,2.54,3.66,3.14,2.55,2.88,4.1,1.91,3.72
TCGAGTAGGTTACGGGGGCATTTAGGGATGAAGA,5.1,5.8,1.44,3.25,1.54,3.29,0.213,2.56,2.32,3.47,2.58,2.03,2.73,4.01,1.4,3.52
TCGAGTAGGTGACGGGGGCATTCAGGGATGAAGA,5.39,6.13,2.07,3.15,1.91,2.63,0.214,2.45,2.01,2.59,1.91,1.94,1.86,3.83,1.64,3.28
TCGAGTAGGTTCCGGGGGCATTCAGGGATGAAGA,1.44,2.23,1.05,2.68,1.13,1.96,-0.469,1.17,1.25,1.57,1.13,1.02,1.33,3.53,1.08,3.01
TCGAGTAGGTTACGGGGGCATGCAGGGATGAAGA,5.07,5.87,1.59,2.75,0.876,2.91,0.522,2.5,2.19,3.5,2.31,1.35,2.78,3.28,0.997,1.92
CCGAGTAGGTTACGAGGGTGCATTCAGTGCGAAT,4.66,3.87,0.357,4.47,4.3,0.897,-0.753,1.13,0.573,0.908,0.734,0.804,1.18,1.71,-0.985,3.12
CCGATTAGGTTACGAGGGGGCATTCAGTGCGAAT,3.12,3.4,1.22,4.69,3.98,2.28,0.441,2.49,2.56,3.12,2.54,1.96,1.52,3.91,1.57,2.8
CCGAGTGGGTTACGAGGGGGCATTCAGTGCGAAT,3.36,3.81,1.4,4.8,5.23,2.53,-0.433,1.65,1.94,2.95,2.18,1.09,1.75,3.72,0.652,3.43
CCGAGTAGGTTACGAGGGGGCATTAAGTGCGAAT,4.89,4.4,2.11,4.77,7.4,2.72,0.983,2.15,2.04,3.1,2.45,1.56,2.14,3.52,0.655,3.56
CCGAGTAGGTTACGAGGGGGCCTTCAGTGCGAAT,4.2,4,1.59,1.73,0.533,1.56,0.0772,1.47,0.846,2.15,1.32,0.265,0.978,2.11,0.4,0.498
CCGAGTAGGTTACGAGGGGGCTTTCAGTGCGAAT,4.79,4.3,0.789,2.01,0.241,1.55,-0.415,1.41,0.961,1.85,1.36,0.879,1.08,2.33,0.299,0.538
TCGAGTAGGTTACGGGGGTATTCAGGGATGAAGA,4.5,5.38,1.51,2.09,0.83,2.49,0.925,2.07,1.58,2.08,1.62,1.44,2.06,2.99,1.08,1.21
CCTAGTAGGTTACGAGGGGGCATTCAGTGCGAAT,6.21,6.3,3.88,5.02,6.19,2.97,1.46,2.32,2.39,3.44,2.96,1.47,2.43,3.91,0.978,3.98
